Results taken from PubChem BioAssay (EPA / NIEHS).
Activity calls are given as the source filed them. How the source made its calls: active means hit-call score of the fitted dose curve at least 0.9, where 1 is the maximum; inactive means score below 0.9.

read-out: Cytochrome P450 (CYP24A1_1), CYP24A1 (gene 1591); test: LTEA_HepaRG_CYP24A1_1: Life Technologies and Expression Analysis (LTEA) Assay for Cytochrome P450 (CYP24A1_1) using HepaRG (AID 2283671); conditions: mRNA level, 48 h; actives raise or lower the signal
Protocol: LTEA_HepaRG is a cell based, multiplexed-readout assay that uses HepaRG, a human liver cell line, with measurements taken at 48 hours after chemical dosing on a 96-well plate.LTEA_HepaRG_CYP24A1_1 is one of 102 assay component(s) measured in the LTEA HepaRG cell culture assay. It is a marker of NR mediated metabolism.Data from the assay component LTEA_HepaRG_CYP24A1_1 was analyzed into 1 endpoint. This assay endpoint, LTEA_HepaRG_CYP24A1_1, was analyzed with bidirectional fitting relative to DMSO as the negative control and baseline of activity. Using a type of inducible reporter, measures of mRNA induction for gain or loss-of-signal activity can be used to understand regulation of transcription factor activity. To generalize the intended target to other relatable targets, this assay endpoint is annotated to the cyp intended target family, where the subfamily is xenobiotic metabolism.
A total of 1060 chemcials from the ToxCast library were tested in eight-point concentration-response experiments. Cell culture and cytotoxicity assays were conducted at Thermo Fisher Scientific's Custom Services facility (Madison, WI). A single lot of human HepaRG cells (Thermo Fisher Scientific, Frederick, MD) was used for the cell culture experiments. 96-well format collagen type I coated plates of human HepaRG cells were prepared using established methods. Briefly, cryopreserved HepaRG cells were thawed, plated at a density of approximately 100,000 cells/well in HepaRG Thaw, Plate, and General Purpose media (HPRG770, Thermo Fisher Scientific), and incubated for 48 hours. 0.5% DMSO was selected as vehicle control to balance the requisite need of DMSO in HepaRG cultures to maintain differentiation (for example, baseline metabolism, proportions of hepatocytes vs. cholangiocytes), while enabling further hepatic receptor pathway activation (for example, PXR and CAR) in response to chemical exposure. 48 hours after plating, the culture medium was replaced with HepaRG Serum-Free Incudtion Media. Cells were exposed to each test chemical in duplicate and maintained in CO2 incubators for another 48 hours. Chemical plates were thawed to room temperature and 200x concentrations of treatment groups were prepared. 8-point conentration-reponse curves were made with the highest exposure at 100 uM, followed by half-log dilutions, all in 0.5% DMSO. Each test plate contained variouse controls, induction positive controls (1mM phenobarbital), cytotoxicity positive controls ([…] aflatoxin B1), vehicle controls (0.5% DMSO), and total lysis controls (0.5% DMSO). Cell morphology images were taken using an Essen IncuCyte FLR automated microscope, with six 96-well plates imaged in about 24 minutes. Images were captured and exported and JPEG files. Spent culture media was transfered to black-well plates for the LDH assay, and remaining media was sorted at -80 C for later use. Cells were treated with RLT buffer and frozen until shipped for gene expression analysis. Total RNA was isolated from the cell suspension in 75 uL of Buffer RLT (Qiagen, Germantown, MD 20874) by Quintiles/Expression Analysis (Durham, NC) using a custom isolation procedure. Total RNA from each plate well was transferred to a preamplification plate. Fluidigm's 96.96 Dynamic ArrayTM (Fluidigm, Amsterdam, the Netherlands) technology was used for gene expression analyses by quantitative reverse transcription polymerase chain reaction (qRT-PCR, performed by Quintiles/Expression Analysis, Durham, NC)89. Standard TaqManTM Assays (Applied Biosystems/ThermoFisher Scientific, Foster City, CA) were used to assess the expression of 93 genes selected based on their selectivity and sensitivity to important hepatic receptors known to be modulated by environmental chemicals; importance in human hepatocyte functionality; and hepatotoxicity. […]

Row | SMILES | outcome
1 | CCOP(=S)(OCC)Oc1ccc2c(C)c(Cl)c(=O)oc2c1 | inactive
2 | CC(COc1ccc(Oc2ccccc2)cc1)Oc1ccccn1 (stereo not given) | inactive
3 | CNC(=O)Oc1cccc2c1OC(C)(C)O2 | inactive
4 | CCc1cccc(CC)c1N(COC)C(=O)CCl | inactive
5 | CCOP(=S)(Oc1cnc(C(C)(C)C)nc1)OC(C)C (stereo not given) | inactive
6 | CCCCN(CC)c1c([N+](=O)[O-])cc(C(F)(F)F)cc1[N+](=O)[O-] | inactive
7 | CC1(C(=O)Nc2ccc(O)c(Cl)c2Cl)CCCCC1 | inactive
8 | CSc1nc(NC(C)C)nc(NC(C)C)n1 | inactive
9 | CC[C@H](C)[C@H]1O[C@]2(C=C[C@@H]1C)C[C@@H]1C[C@@H](C/C=C(\C)[C@@H](O[C@H]3C[C@H](OC)[C@@H](O[C@H]4C[C@H](OC)[C@@H](NC)[C@H](C)O4)[C@H](C)O3)[C@@H](C)/C=C/C=C3\CO[C@@H]4[C@H](O)C(C)=C[C@@H](C(=O)O1)[C@]34O)O2 | inactive
10 | CCOC(=O)CC(SP(=O)(OC)OC)C(=O)OCC (stereo not given) | inactive
